Reference: PubChem BioAssay AID434973 (Sanford-Burnham Center for Chemical Genomics, 2010)
Out of some 330,000 compounds screened, about 4,900 (1.5%) were called active. The list comes from a sample in which actives are over-represented; it also holds similar structures and randomly drawn compounds. A number with no mark means an inactive call.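 How the source made its calls: active means inhibition above about 50% at the single test dose (limit read from the data); inactive means the rest.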

biological target: Sentrin-specific protease 7 (Homo sapiens) (UniProt Q9BQF6); assay: SENP7 protease inhibitors, primary screen, biochemical, luminescence, uHTS (AID 434973); settings: recombinant SENP7, Z-RLRGG-aminoluciferin luminescence, 40 min; at 5 µM; active compounds read high;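 further: plate controls were DMSO with enzyme for no effect and no enzyme buffer wells for full effect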

SMILES	inhibition
CC1CCN(S(=O)(=O)c2ccc(S(=O)(=O)NCc3ccco3)cc2)CC1	-4.7%
CN(c1ccc2nc3ccccc3c(=O)n2n1)C1CCCCC1	93.7% (active)
Cc1nnc(NC(=O)/C=C/c2ccco2)s1	-7.44%
CN(C(=O)c1cc2c(=O)n3ccccc3nc2s1)C1CCCCC1	-3.91%
CCO/N=C(/C)c1c(O)cc(-c2ccccc2)n(-c2ccccc2)c1=O	0.576%
CCOC(=O)c1cnc2sccn2c1=O	0.0796%
O=C(Nc1cccc(C(=O)N2CCCC2)c1)c1ccccc1	-13%
CC[C@]1(C(=O)OC)[C@H]2C(=O)N(Cc3ccccc3)C(=O)[C@H]2[C@H]2CN=C(SCc3ccc(C#N)cc3)N21	-3.53%
Cc1ccc(Nc2nc(Cl)c(C=O)s2)cc1	52.6% (active)
O=C(O)c1ccc(N/N=C/c2ccc3ncccc3c2)cc1	99.3% (active)
CC(Oc1ccc(F)cc1F)C(=O)/C=C/N(C)C (stereo unspecified)	11.5%
CC(C)c1c(O)nc(SCCOc2ccc(Cl)cc2)[nH]c1=O	8.54%
O=S(=O)(NCc1ccccc1Br)c1ccccc1Br	2.03%
COc1ccc(C(=O)N2CCN(c3ncccn3)CC2)cc1S(=O)(=O)N1CCOCC1	0.314%
O=C(Nc1ccc(Cl)cc1)c1ccsn1	51% (active)
COc1cc(NC(=O)c2cncc(-c3ccc(C#N)cc3)c2)cc(C(=O)Nc2cccc(C(F)(F)F)c2)c1	-7.54%
CCOc1ccc(NC(=O)COC(=O)C2CCC(=O)N2)c([N+](=O)[O-])c1 (stereo unspecified)	-6.28%
O=C(COC(=O)c1cccnc1Cl)NC(=O)NC1CCCCC1	-2.4%
O=C(Nc1ccccc1-c1nc2ccccc2[nH]c1=O)c1cccs1	-0.595%
O=C(Nc1ccc(C(=O)O)c(O)c1)c1ccccc1	85.1% (active)
O=C(Nc1cccnc1Cl)c1cc(-c2cccc(Cl)c2)on1	-0.404%
O=C1CC(Cc2ccccc2)C(=O)N1c1ccc(Cl)cn1 (stereo unspecified)	-5.29%
COc1ccc(NC(=O)NN2CCN(C)CC2)c(OC)c1	0.214%

SMILES	inhibition
CCCn1c(N)c(C(=O)CSc2nnc(-c3cccnc3)n2-c2ccc(C)cc2C)c(=O)[nH]c1=O	2.06%
O=C1/C(=C/c2coc3ccc(O)cc3c2=O)SC(=S)N1c1ccccc1	-27.4%
COCn1c(COc2ccccc2)nc2ccccc21	65.8% (active)
N/C(=N\OC(=O)N1c2ccccc2Sc2ccccc21)c1ccc(Br)cc1	-8.09%
COc1ccc(N2C(=O)CCC(C(=O)Nc3ccccn3)C2c2ccc(OC)c(OC)c2)cc1 (stereo unspecified)	9.84%
Cc1cccc(/C(N)=N/OC(=O)c2ccccc2Cl)c1	98.2% (active)
NC(=O)C1CCN(C(=O)c2ccc(F)c(S(=O)(=O)N3CCOCC3)c2)CC1	10.4%
O=C(Oc1ccccc1)Oc1ccc2c(c1)oc(=O)c1ccccc12	11.6%
Cc1ccc(S(=O)(=O)N2CCOCC2)cc1NC(=O)CSc1nnc(N)s1	-5.72%
O=C(CC1OC(=O)c2ccccc21)NC1CCCCC1 (stereo unspecified)	1.77%
O=C(CN1C(=O)NC2(CCCC2)C1=O)OCCOc1ccc(F)cc1	2.48%
CCC1(CC)NC(=O)N(Cc2nc3ccccc3s2)C1=O	-4.41%
O=C(/C=C/NCc1ccc(F)cc1)c1ccccc1	7.34%
CCn1nccc1C(=O)Nc1ccc(Cl)c(Cl)c1	63.8% (active)
O=[N+]([O-])c1cccc(C2=NCCS2)c1	-1.11%
Cc1cccc(NC(=O)c2ccc3ccccc3n2)n1	78.7% (active)
CCOC(=O)N1CCC(NC(=O)c2cnn3ccccc23)CC1	-0.379%
Cc1noc(C)c1S(=O)(=O)N(C)C[C@H]1Oc2ccc(NC(=O)C3CC3)cc2C(=O)N([C@H](C)CO)C[C@@H]1C	-0.149%
COc1ccc(-c2csc(Nc3ccccn3)n2)cc1	86.2% (active)
COc1cc(NC(=O)CCS(=O)(=O)c2ccc3c(c2)oc(=O)n3C)cc(OC)c1	1.53%
CCSc1nnc(NC(=O)c2ccc(C)cc2)s1	52.7% (active)
COc1ccc([N+](=O)[O-])cc1-c1nc2ccccc2nc1-c1ccccc1	-0.763%
Cc1cccc(C)c1Nc1nnc(SCC(=O)Nc2sccc2C#N)s1	8.73%

SMILES	inhibition
CN(C)c1cccc(C(=O)N2CCC(n3nccc3NC(=O)C3CCOC3)CC2)c1 (stereo unspecified)	9.95%
O=C1c2ccccc2C(=O)N1Cc1cc(-c2ccccc2Cl)no1	-0.976%
Cc1ccc(-c2cc(N)on2)cc1	-4.29%
CCC(CO)Oc1cc(NCc2ccccc2)c2ncn(C3CCCC3)c2c1 (stereo unspecified)	8.26%
CCOc1ccc(-n2c(SCC(N)=O)nnc2-c2ccco2)cc1	6.82%
Cc1ccc(/C=N/NC(=O)c2cc3ccccc3cc2O)o1	19%
Cc1cccc(NC(=O)c2cc(N3C(=O)CCC3=O)ccc2Cl)n1	6.63%
CCc1ccccc1OCC(=O)Nc1ccc(C)c(S(=O)(=O)N2CCCCCC2)c1	1.37%
O=C(Nc1cc(=O)[nH]c2ncnn12)c1ccccc1Cl	10.9%
C=CCSc1nnc(NC(=O)c2ccc(NC(C)=O)cc2)s1	4.95%
Cc1cccc(-c2noc(CCC(=O)NC3CCCC3)n2)c1	-8.85%
O=C(NCCCc1ccccc1)C1CCC(CNc2c(N3CCCCC3)c(=O)c2=O)CC1 (stereo unspecified)	3.15%
CC1CN(C(=S)SCC(=O)c2ccccc2)CC(C)O1 (stereo unspecified)	1.97%
Cc1ccc(CSc2nsc(C)c2C#N)cc1	-2.96%
O=C(Nc1nc2ccc([N+](=O)[O-])cc2s1)c1ccncc1	85.8% (active)
CC(C)CC(=O)N/C(N)=N/c1nc2ccccc2s1	33.4%
CCC(=O)Nc1ccc(C(=O)NNC(=O)c2ccc(Cl)cc2)cc1	-16.2%
CCc1ccc(OCC(O)CN2CCN(CCO)CC2)cc1 (stereo unspecified)	7.06%
COc1ccc(C(=O)n2nc(C)c(Br)c2C)cc1OC	0.64%
Cc1[nH]n(-c2ccccc2)c(=O)c1N=Nc1ccccc1C(=O)N1CCCCC1	0.644%
COc1ccc(NC(=O)NCc2ccc3c(c2)OCO3)c(OC)c1	6.56%
CCO[C@@H]1OC(C(=O)NC2CC2)=C[C@H](C)[C@H]1CCCO	6.12%
C(=N/Nc1cc(N2CCOCC2)nc(N2CCOCC2)n1)/c1ccccc1	31.9%

SMILES	inhibition
O=C(COC(=O)c1ccc(Br)o1)NC12CC3CC(CC(C3)C1)C2	7.39%
COc1ccc(OC)c2sc(NC(=O)C3COc4ccccc4O3)nc12 (stereo unspecified)	-4.59%
COc1cccc(NC(=O)CN(C)CC(=O)Nc2ccc3c(c2)CCC3)c1	10.1%
Cc1c(Br)c([N+](=O)[O-])nn1CC(=O)N1CCN(Cc2ccccc2)CC1	-3.11%
NCCCC[C@@H]1NC(=O)[C@H](CCC(=O)O)NC(=O)c2cc([N+](=O)[O-])cc(I)c2NCC[C@@H](C(N)=O)NC1=O	0.545%
COc1ccc(OCC(=O)Nc2ccc(NC(=O)c3ccco3)c(C)c2)cc1	-4.14%
CCOc1cc(/C=N/NC(=O)c2cc(-c3ccccc3)nc3ccccc23)ccc1O	-1.26%
CC(C)Sc1ncnc2c1cnn2-c1ccccc1	45.7%
COc1ccc(N(C(=O)c2snc(C(N)=O)c2N)C(C(=O)NC2CCCC2)c2ccco2)cc1OC (stereo unspecified)	-9.37%
CN1CCN(CCNC(=O)Nc2ccccc2[N+](=O)[O-])CC1	-10.6%
Cc1ccc(S(=O)(=O)Nc2nc3ccccc3nc2N2CCc3ccccc3C2)cc1	86.2% (active)
CCN1C[C@@H]2[C@@H]3C(=O)N(Cc4ccccc4)C(=O)[C@@H]3[C@](Cc3ccccc3)(C(=O)OC)N2C1=NC1CCCCC1	8.17%
Cc1ccccc1C(=O)Nc1ccc(N2CCCCCC2)cc1	60.8% (active)
NC(=O)c1ccccc1N=Cc1ccc2ccccc2c1	66.6% (active)
N/C(=N\OC(=O)CCC1CCCCC1)c1ccccn1	82% (active)
O=C(Cc1csc(Nc2nc(=S)[nH]c3ccccc23)n1)NCCCN1CCN(c2cccc(Cl)c2)CC1	6.52%
O=C(c1ccc2nc(N3CCOCC3)sc2c1)N1CCN(c2ccc(Cl)cc2)CC1	0.5%
CCOC(=O)c1cc2cc3ccccc3cc2oc1=O	7.03%
COc1cc(SC)ccc1C(=O)Nc1nc(C)cs1	101% (active)
CC(=O)Oc1ccc(-c2nc3c(C)cccc3c(=O)o2)cc1	-7.63%
COc1ccc(/C=C2/S/C(=N/N=C3\CC4CCC3(C)C4(C)C)NC2=O)cc1 (stereo unspecified)	-4.16%
O=C1COc2ccc(C(=O)COC(=O)CCOc3ccccc3)cc2N1	7.4%
